Our source for the growth values is PubChem BioAssay (NCI).

About 83,000 compounds went through this panel and 20% of them were active in at least one assay; those are over-represented in the sample as a whole.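 For each line, cells grew in 96-well plates with the test compound present at a single concentration for 48 hours.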 A number with no mark means an inactive call. Active and inactive are the calls of the source. The calls were made as follows: active = growth percent below 10; inactive = the rest.

Test systems include NCI-H23 lung; NCI-H226 lung; NCI-H322M lung; HOP-62 NSCLC; NCI-H460 lung; HOP-92 NSCLC; NCI-H522 lung; A549/ATCC NSCLC; 786-0 renal; COLO 205 colon; DU-145 prostate; K-562 leukemia; MALME-3M melanoma; MDA-MB-231 breast; RXF 393 renal; SF-268 CNS; SF-295 CNS; SF-539 CNS; UACC-257 melanoma; M14 melanoma.
What all share (assay): NCI-60 one-dose screen, 48 h (100 = growth as untreated, 0 = no growth, -100 = all killed)
What all share (conditions): 10 µM unless noted

On to `O=C(CNc1ncco1)Nc1ccc(S(=O)(=O)c2ccc(NC(=O)CNc3ncco3)cc2)cc1`, for which the growth in the experiment on NCI-H23 lung was 4.33% (active); with NCI-H226 lung, -17.7% (active); in the experiment with NCI-H322M lung, 75.2%; in the experiment with HOP-62 NSCLC, 32.7%; in the experiment on NCI-H460 lung, -60.4% (active); in the experiment on HOP-92 NSCLC, 81%. Moreover, the growth was -96.9% (active) in the experiment on NCI-H522 lung; 6.88% (active) in the experiment with A549/ATCC NSCLC; 20.9% in the experiment on 786-0 renal; -59.9% (active) with COLO 205 colon; 115% in the experiment on DU-145 prostate; -6% (active) with K-562 leukemia. Besides, the growth with MALME-3M melanoma was -38.8% (active); in the experiment with MDA-MB-231 breast, 14.6%; in the experiment on RXF 393 renal, -38.6% (active); in the experiment on SF-268 CNS, 99.1%; with SF-295 CNS, 49.7%; in the experiment on SF-539 CNS, -15.4% (active). The values for the growth with UACC-257 melanoma and in the experiment with M14 melanoma were 10.3% and -28.8% (active), respectively.
Consider `COc1cc2c(cc1-c1c(C)noc1C)ncc1nc(C3CCOCC3)n(C3CCC(OC(F)F)CC3)c12` (stereo not drawn), for which the growth with NCI-H23 lung is 56.7%; with NCI-H226 lung it was 67.9%; in the experiment on NCI-H322M lung, 52.4%; in the experiment with HOP-62 NSCLC it was 30.4%; with NCI-H460 lung it was 72.6%; with HOP-92 NSCLC it was 21.8%. Also, the growth was 3.74% (active) with NCI-H522 lung; 57.4% with A549/ATCC NSCLC; 51.8% with 786-0 renal; 22.6% in the experiment with COLO 205 colon; 73.2% with DU-145 prostate; 47.6% in the experiment with K-562 leukemia. The growth with MALME-3M melanoma is 44.1%; in the experiment with MDA-MB-231 breast, 36.2%; with RXF 393 renal, 59%; in the experiment on SF-268 CNS, 64.9%; in the experiment on SF-295 CNS it was 53.5%; in the experiment with SF-539 CNS it was 56.6%. Besides, the growth in the experiment on UACC-257 melanoma is 47.7%; with M14 melanoma, 54.6%.
`O=C(c1ccc(F)cc1)C1CCN(CCn2c(=O)[nH]c3ccccc3c2=O)CC1`: the growth is 99.6% in the experiment on NCI-H23 lung; 97.8% with NCI-H226 lung; 105% with NCI-H322M lung; 108% in the experiment with HOP-62 NSCLC; 122% with NCI-H460 lung; 87.8% with HOP-92 NSCLC. Moreover, the growth with NCI-H522 lung is 82.9%; in the experiment on A549/ATCC NSCLC, 107%; with 786-0 renal, 97%; in the experiment with COLO 205 colon it was 103%; with DU-145 prostate, 108%; in the experiment on K-562 leukemia, 100%. Besides, the growth was 89.3% in the experiment with MALME-3M melanoma; 110% with MDA-MB-231 breast; 115% in the experiment on RXF 393 renal; 103% in the experiment on SF-268 CNS; 97.6% with SF-295 CNS; 103% in the experiment with SF-539 CNS. Also, the growth was 110% in the experiment with UACC-257 melanoma and 104% in the experiment with M14 melanoma.
As to `COc1cc2cc(Oc3ccc(NC(=O)Nc4ccc(F)c(C(F)(F)F)c4)cc3)c(C)nc2cc1OCCN1CCCCC1`, the growth is 34.2% with NCI-H23 lung; 81.1% in the experiment on NCI-H226 lung; 69.5% in the experiment on NCI-H322M lung; 95.4% with HOP-62 NSCLC; -69.2% (active) in the experiment with NCI-H460 lung; 33.5% with HOP-92 NSCLC. Besides, the growth in the experiment on NCI-H522 lung is -66.6% (active); in the experiment with A549/ATCC NSCLC, -45.9% (active); with 786-0 renal, 61.9%; with COLO 205 colon it was -64% (active); with DU-145 prostate, -24.2% (active); in the experiment with K-562 leukemia, -34.7% (active). In addition, the growth with MALME-3M melanoma was -87.9% (active); with MDA-MB-231 breast, 27.6%; in the experiment with RXF 393 renal, 59.5%; in the experiment on SF-268 CNS, 76.6%; with SF-295 CNS, 72.8%; in the experiment with SF-539 CNS, 75.3%. In addition, the results for the growth in the experiment on UACC-257 melanoma and in the experiment on M14 melanoma were -52.5% (active) and -86.8% (active), respectively.
In the case of `C=C(C)[C@@H]1CC[C@]2(COC(=O)c3cccnc3)CC[C@]3(C)[C@H](CC[C@@H]4[C@@]5(C)CCCN(C(=O)c6cccnc6)C(C)(C)[C@@H]5CC[C@]43C)[C@@H]12`, the growth with NCI-H23 lung was 42.6%; with NCI-H226 lung, 42.1%; in the experiment with NCI-H322M lung, 65.6%; with HOP-62 NSCLC it was 61%; with NCI-H460 lung, 17.7%; in the experiment with HOP-92 NSCLC, 32.9%. Besides, the growth with NCI-H522 lung is 34.3%; with A549/ATCC NSCLC it was 29.3%; with 786-0 renal, 45.1%; in the experiment with DU-145 prostate it was 44%; with K-562 leukemia, 13.7%; in the experiment on MALME-3M melanoma, 69.1%. The growth was 52.7% with MDA-MB-231 breast; 56.1% with RXF 393 renal; 45.5% in the experiment with SF-268 CNS; 40.9% in the experiment with SF-295 CNS; 46.4% in the experiment with SF-539 CNS; 19.9% with UACC-257 melanoma. The growth in the experiment with M14 melanoma was 41.5%.
Take `FC(F)(F)c1cc(N2CCCCC2)nc(NCCCNc2ccnc3cc(Cl)ccc23)n1`: the growth is 27.2% in the experiment with NCI-H23 lung; 73.6% with NCI-H226 lung; 80% in the experiment on NCI-H322M lung; 73.5% in the experiment with HOP-62 NSCLC; 74.4% with NCI-H460 lung; 32.9% in the experiment on HOP-92 NSCLC. The growth in the experiment on NCI-H522 lung is 47.4%; in the experiment on A549/ATCC NSCLC it was 50.5%; in the experiment with 786-0 renal it was 59.7%; in the experiment with COLO 205 colon, 7.41% (active); in the experiment on DU-145 prostate, 81.8%; in the experiment on K-562 leukemia, 11.2%. Moreover, the growth is 72.7% with MALME-3M melanoma; 87.9% in the experiment on MDA-MB-231 breast; 59.7% in the experiment on RXF 393 renal; 70.3% in the experiment on SF-268 CNS; 51.1% in the experiment on SF-295 CNS; 74.8% in the experiment with SF-539 CNS. In addition, the growth in the experiment with UACC-257 melanoma was 53.3%; with M14 melanoma it was 70.9%.
Take `CCN1C(=O)N(CC)C2C1NN=c1s/c(=C\c3ccc(F)cc3)c(=O)n12` (stereo not drawn): the growth in the experiment with NCI-H23 lung is 39.3%; with NCI-H226 lung it was 63.4%; in the experiment on NCI-H322M lung it was 44.2%; in the experiment with HOP-62 NSCLC, 39.3%; in the experiment on NCI-H460 lung it was 5.08% (active); with HOP-92 NSCLC, 43.6%. Moreover, the growth is -5.22% (active) in the experiment with NCI-H522 lung; 15.5% in the experiment on A549/ATCC NSCLC; 35% in the experiment on 786-0 renal; -11.2% (active) with DU-145 prostate; 8.05% (active) in the experiment with K-562 leukemia; 49.9% in the experiment on MALME-3M melanoma. In addition, the growth in the experiment on MDA-MB-231 breast was 24.1%; with RXF 393 renal, 5.29% (active); in the experiment with SF-268 CNS, 53.3%; in the experiment with SF-295 CNS, 13.6%; in the experiment on SF-539 CNS it was -14.9% (active); with UACC-257 melanoma, 56%. Also, the growth in the experiment on M14 melanoma was 12.6%.
